According to PubChem BioAssay AID1117283 (Broad Institute, 2014):
Measured potencies and affinities stand elsewhere. Unmarked numbers belong to inactive results.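 How the source made its calls: active means fluorescent signal decreased by at least 40%; inconclusive means no clear call, values can overlap the other calls; inactive means the rest, including activity opposite to the expected direction.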

Assay: inhibition of fibronectin matrix deposition – AH1F cells, Alexa488-fibronectin fluorescence, cherry-pick, set 2, dose response (AID 1117283);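 further: AH1F fibroblasts given Alexa488-labelled fibronectin at 24 nM final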
Settings: AH1F fibroblasts, overnight; series mostly up to 35 µM; activity change, negative = inhibition: at the top concentration
With `CO[C@@H]1CN(C)C(=O)c2cc(NC(=O)Nc3cc(Cl)cc(Cl)c3)ccc2OC[C@@H](C)NC[C@@H]1C` the “activity change, negative = inhibition” value was 7.38%.
For `COCC(=O)Nc1ccc2c(c1)C(=O)N(C)[C@H]1CC[C@@H](CC(=O)NCc3ccccc3Cl)O[C@H]1CO2`, the “activity change, negative = inhibition” value was 8.86%.
With `COc1cccc(-c2ccc3c(c2)[C@@H]2[C@@H](CCN2S(=O)(=O)c2cccc(OC)c2)[C@@H](CO)N3)c1` the “activity change, negative = inhibition” value was -8.07%.
For `C[C@@H]1CN([C@@H](C)CO)C(=O)c2cc(-c3ccccc3)cnc2O[C@@H]1CN(C)Cc1ccccc1`, the “activity change, negative = inhibition” value was 7.12%.
With `Cc1ccc(S(=O)(=O)N2CC[C@@H]3[C@H](CO)Nc4ccc(-c5cccc(C(=O)N(C)C)c5)cc4[C@@H]32)cc1` the “activity change, negative = inhibition” value was 1.14%.
For `CC1(C)Cc2c(C#N)c(SCC(=O)c3ccccc3)nc(N3CCOCC3)c2CS1`, the “activity change, negative = inhibition” value was -6.32%.
With `COc1ccc(-c2oc3ncnc(NCCCN4CCOCC4)c3c2-c2ccc(OC)cc2)cc1` the “activity change, negative = inhibition” value was -3.3%.
For `CN1c2ccc(-c3ccccc3)cc2[C@H]2[C@H](CCN2C(=O)CN2CCOCC2)[C@H]1CO`, the “activity change, negative = inhibition” value was -7.43%.
In the case of `Cc1ccc(S(=O)(=O)N2CC[C@H]3[C@H](CO)Nc4ccc(-c5cccc(C(=O)N(C)C)c5)cc4[C@H]32)cc1`, the “activity change, negative = inhibition” value is reported as 3.11%.
With `N#Cc1ccc(-c2ccc3c(c2)[C@@H]2[C@@H](CCN2S(=O)(=O)c2cccc(F)c2)[C@@H](CO)N3)cc1` the “activity change, negative = inhibition” value was 2.96%.
In the case of `CO[C@@H]1CN(C)C(=O)c2ccc(NC(=O)c3ccc(-c4ccccc4)cc3)cc2OC[C@H](C)NC[C@@H]1C`, the “activity change, negative = inhibition” value is reported as -8.9%.
With `N#Cc1ccc(-c2ccc3c(c2)[C@@H]2[C@@H](CCN2S(=O)(=O)c2ccccc2F)[C@H](CO)N3)cc1` the “activity change, negative = inhibition” value was 27.1%.
With `CO[C@H]1CN(C)C(=O)c2ccc(NC(=O)Nc3ccc(Cl)c(Cl)c3)cc2OC[C@H](C)NC[C@H]1C` the “activity change, negative = inhibition” value was -3.99%.
In the case of `CO[C@H]1CN(C)C(=O)c2ccc(NC(=O)c3ccc(-c4ccccc4)cc3)cc2OC[C@@H](C)NC[C@@H]1C`, the “activity change, negative = inhibition” value is reported as -7.14%.
With `CN(C)C(=O)c1ccc(-c2ccc3c(c2)[C@@H]2[C@@H](CCN2C(=O)c2ccc(F)cc2)[C@@H](CO)N3C)cc1` the “activity change, negative = inhibition” value was -0.065%.
In the case of `NC(=O)C1=C[C@H](c2coc3ccccc3c2=O)C[C@H](OCCCCO)O1`, the “activity change, negative = inhibition” value is reported as 12.8%.
With `COc1ccc(C)cc1N(CC(=O)Nc1cccc(N(C)S(C)(=O)=O)c1)S(C)(=O)=O` the “activity change, negative = inhibition” value was -1.69%.
With `O=C(CC1Nc2ccccc2NC1=O)Nc1ccc2c(c1)OCO2` (configuration not stated) the “activity change, negative = inhibition” value was -12%.
For `O=C(Nc1cc(Sc2nc3ccccc3s2)cc([N+](=O)[O-])c1)c1ccccc1F`, the “activity change, negative = inhibition” value was 10.8%.
For `C[C@@H](O)C#Cc1ccc2c(c1)O[C@@H](CN(C)C)[C@@H](C)CN([C@@H](C)CO)S2(=O)=O`, the “activity change, negative = inhibition” value was -0.196%.
In the case of `Cc1ccc([N+](=O)[O-])cc1NC(=O)CN(C(=O)c1ccccc1Cl)C1CCCCC1`, the “activity change, negative = inhibition” value is reported as -2.21%.
In the case of `Cc1ccc(N(CC(=O)NCc2ccco2)S(=O)(=O)c2ccccc2)cc1`, the “activity change, negative = inhibition” value is reported as -11.7%.
In the case of `O=C(Nc1ccccc1F)N1C[C@H]2[C@@H](c3ccccc31)[C@@H](CO)N2C(=O)C1CC1`, the “activity change, negative = inhibition” value is reported as 14.7%.
For `C[C@H](CO)N1C[C@H](C)[C@@H](CN(C)Cc2ccc(-c3ccccc3)cc2)Oc2ccc(NC(=O)CCCN(C)C)cc2C1=O`, the “activity change, negative = inhibition” value was 0.831%.
In the case of `O=C(Nc1ccc(Cl)cc1)N1C[C@H]2[C@@H](c3ccccc31)[C@H](CO)N2CC1CCCC1`, the “activity change, negative = inhibition” value is reported as 0.835%.
For `CO[C@H]1CN(C)C(=O)c2ccc(NC(=O)c3ccc(-c4ccccc4)cc3)cc2OC[C@H](C)NC[C@H]1C`, the “activity change, negative = inhibition” value was 4.53%.
For `O=C(NCc1ccccc1)c1ccc(-c2cn[nH]c2)c2ccoc12`, the “activity change, negative = inhibition” value was 2.33%.
With `CC(C)(C)[S@](=O)N1Cc2cc(C(=O)NCc3ccccc3F)nc(-c3cccc(-c4cncnc4)c3)c2[C@@H]1CCO` the “activity change, negative = inhibition” value was 7.09%.
With `CC1CN(C(=O)c2cc3c(=O)n4ccccc4nc3n2C)CC(C)O1` (configuration not stated) the “activity change, negative = inhibition” value was -6.58%.
For `N#C[C@@H]1[C@@H](c2ccccc2C2=CCCCC2)[C@@H](CO)N1S(=O)(=O)c1ccccc1`, the “activity change, negative = inhibition” value was 2.54% [at 30 µM].
With `C[C@H]1CN([C@@H](C)CO)C(=O)c2cc(-c3ccccc3)cnc2O[C@@H]1CN(C)Cc1ccccc1` the “activity change, negative = inhibition” value was -1.31%.
For `C[C@H](O)C#Cc1ccc2c(c1)O[C@@H](CN(C)C)[C@H](C)CN([C@H](C)CO)S2(=O)=O`, the “activity change, negative = inhibition” value was -5.23%.
With `COc1ccc(CCNC(=O)C2CCN(Cc3nc(-c4ccccc4F)oc3C)CC2)cc1OC` the “activity change, negative = inhibition” value was 7.77%.
In the case of `Nc1nc(-c2cc3c(cc2Cl)OCCO3)cs1`, the “activity change, negative = inhibition” value is reported as 11.5%.
With `CO[C@H]1CN(C)C(=O)c2ccc(NC(=O)c3ccc(-c4ccccc4)cc3)cc2OC[C@H](C)NC[C@@H]1C` the “activity change, negative = inhibition” value was 40.8%.
For `C[C@@H]1CN([C@@H](C)CO)C(=O)c2cc(NC(=O)C3CCCCC3)ccc2O[C@@H]1CN(C)Cc1ccc(-c2ccccc2)cc1`, the “activity change, negative = inhibition” value was -14.2%.
For `O=C(c1cccnc1)N1C[C@H]2[C@@H](c3ccccc31)[C@H](CO)N2CC1CCCC1`, the “activity change, negative = inhibition” value was 8.16%.
